Source: PubChem
A selection: hits, their analogues and other compounds. The true share with any hit is near 4%.
697 NFkB inh: lowers PMA/ionomycin-induced NF-kB signal in 697 B cells. inhibition, % at 4 µM. hit rate 0.33% among 330,000. 697 B-cell NF-kB luciferase reporter, 16 h. AID 435022; in the data active = inhibition above about 35%
Gli-Sufu block: antagonists of Gli-Sufu signaling | Sufu-KO-LIGHT fibroblasts, Gli luciferase reporter luminescence | inhibition, % at 5 µM | hit rate 0.74% among 340,000 | AID 588413;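 active = inhibition above about 55%, limit read from the data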;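 note: 0% = DMSO-treated cells and 100% = wells with medium but no cells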
Jurkat NFkB inh: inhibitors of the PMA/ionomycin-induced NF-kB reporter in Jurkat cells; PMA/ionomycin-induced NF-kB luciferase reporter, luminescence; inhibition, % at 4 µM; hit rate 0.53% among 330,000; AID 435003; in the data active = inhibition above about 50%
Beta cell apopt: blocks beta cell apoptosis | INS-1E cytokine-induced death, ATP luminescence, 48 h; percent of positive-control rescue, neutral wells zero | protection from apoptosis, % (no concentration beside the values) | hit rate 0.8% among 300,000;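 active = Every replicate reaches about 75%, or at least half do and their mean reaches it too, limit read from the data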;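 note: 0% = cytokine-treated negative control wells and 100% = positive control rescue; higher means more ATP so stronger rescue from cytokine killing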
Mdm2 MdmX PPI: disrupts the human Mdm2-MdmX interaction; AID 485346; hit rate 3% among 330,000; SaOS-2 split-luciferase Mdm2/MdmX complementation, luminescence; O15151+Q00987; inhibition, % at 8 µM;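 active = inhibition of at least 50% at 8 µM in the primary screen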
Jurkat NFkB conf: lowers PMA/ionomycin-induced NF-kB signal in Jurkat cells; shares compounds with Jurkat NFkB inh; Jurkat NF-kB luciferase, 16 h; inhibition, % at 4 µM; hit rate 27% among 2,700; AID 435020;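 active = inhibition reaching about 45% at 4 µM in either replicate, limit read from the data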;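 note: plate controls were PMA/ionomycin stimulated DMSO wells for no effect and unstimulated DMSO wells for full effect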
The depositor's hits bear a star; x = not tested or not shown.

SMILES | 697 NFkB inh | Gli-Sufu block | Jurkat NFkB inh | Beta cell apopt | Mdm2 MdmX PPI | Jurkat NFkB conf
Cc1ccccc1-c1nnc(SCc2ccccc2F)o1 | -188.2 | -132.2 | -153.3 | 4.8 | -221.9 | -74.3
O=C(NCc1cccnc1)c1ccc(COc2ccccc2Cl)o1 | -7.0 | 0.4 | 56.1* | 1.8 | 16.4 | 7.6
COC(=O)c1c(-c2ccc(SC)cc2)sc2ccc(OC)cc12 | -165.8 | -100.1 | -153.3 | -6.2 | -188.9 | -90.4
COc1ccc(-c2nnc(SCc3ccccc3F)o2)cc1 | -203.9 | -98.6 | -161.0 | 0.5 | -156.7 | -87.0
Cc1ccc2nc(SCC(=O)c3ccccc3)nc(=O)n2c1 | -97.3 | -1.1 | -224.6 | 0.4 | -109.9 | -75.0
CCCCn1c(NC(=O)c2ccccc2)nc2ccccc21 | -5.6 | 6.1 | -0.3 | 52.3 | 43.9 | x
O=S1(=O)CC2SC(=S)N(Cc3ccccc3)C2C1 (configuration not stated) | 3.3 | 1.9 | 8.5 | -1.1 | 25.0 | x
O=C(Nc1ccc(S(=O)(=O)N2CCCCC2)cc1)c1ccc(CN2CCc3ccccc3C2)cc1 | 10.3 | -6.2 | 79.7* | 106.7* | 24.6 | 77.7*
CCCCN(C)C(=O)C1CCN(c2ccc(S(=O)(=O)N3CCOCC3)cc2[N+](=O)[O-])CC1 | 17.5 | 7.0 | 16.4 | 7.8 | 18.4 | x
Cc1cc(C)c(CN2CCC(n3nccc3NC(=O)C3CCOC3)CC2)cc1C (configuration not stated) | -10.7 | 15.1 | 0.4 | 0.2 | -1.8 | x
COC(=O)Nc1csc2c1NC(=O)CCCC2 | 4.0 | -3.5 | -7.9 | -11.4 | 5.2 | x
O=C1C=CN2CCCCC2CC1 (configuration not stated) | -4.8 | 43.3 | 2.6 | 25.2 | -7.4 | x
Cc1cc(C)n(-c2c(C)[nH]c3ccccc23)n1 | 9.9 | 4.9 | 6.2 | 4.4 | 14.4 | x
CCOc1ccc(OCc2cccc(C(=O)N3CCOCC3)c2)cc1 | 22.6 | -145.9 | 53.1* | 0.7 | 47.0 | 29.9
COc1ccc(NC(=O)c2ccc3c(c2)N(C)CCS3)cc1 | -10.0 | -100.4 | -111.1 | 4.3 | -87.5 | x
O=C(NCCN1CCOCC1)c1ccc(Cl)cc1O | 8.0 | 47.7 | 6.9 | -5.7 | -1.7 | x
O=C(c1c(Cl)nc2sccn12)N1CCN(c2cccc(Cl)c2)CC1 | -3.8 | -1.6 | 60.6* | 18.3 | 38.7 | 47.4
CCOC(=O)/C=C/c1ccc2oc3ccccc3c(=O)c2c1 | -228.5 | -108.4 | -164.8 | 0.4 | -205.6 | -92.1
Cc1ccc(NCC(=O)Nc2cccc(F)c2)cc1S(=O)(=O)N1CCCCCC1 | 6.2 | -2.9 | -0.2 | -2.9 | 9.1 | x
COc1cccc(N2CCN(C(=O)c3cn(Cc4ccccc4)nc3-c3cccnc3)CC2)c1 | -45.5 | 2.4 | 60.5* | 2.7 | 44.8 | 40.4
CCC1CCCCN1CCCNC(=O)Cn1ncc2c([nH]c3ccc(C)cc32)c1=O (configuration not stated) | 1.1 | 17.1 | 1.6 | -5.3 | 26.6 | x
Cc1c(C(C)C)c(=O)n(-c2ccc(S(=O)(=O)N3CCOCC3)cc2)n1C | -1.5 | 4.1 | 3.6 | 1.6 | -21.3 | x
Fc1ccccc1CSc1nnc(-c2ccccc2)o1 | -149.6 | -125.9 | -155.8 | x | -228.3 | -64.9
Cc1cc(C)n(-c2nc(NCC(C)O)c3c4c(sc3n2)COC(C)(C)C4)n1 (configuration not stated) | -1.8 | -6.5 | -6.4 | 13.4 | 8.3 | x
Cc1nn(-c2cc(N3CCCCC3)ccc2N)c(=O)c2ccccc12 | 17.8 | 4.4 | 2.6 | 2.6 | -4.5 | x
SMILES | 697 NFkB inh | Gli-Sufu block | Jurkat NFkB inh | Beta cell apopt | Mdm2 MdmX PPI | Jurkat NFkB conf
COc1ccc2cc(-c3[nH]ncc3CN3C[C@@H]4CCC[C@H]3C4)ccc2c1 | -14.5 | 10.3 | -27.7 | -4.5 | 28.5 | x
Cc1cc(NC(=O)CSc2nc3cc(Cl)ccc3s2)no1 | 15.9 | 4.8 | -9.6 | -4.2 | 8.8 | x
COCCCNC(=O)C(=O)Nc1ccc2c(c1)N(S(=O)(=O)c1cccs1)CCC2 | -2.7 | 20.1 | 61.8* | 14.8 | 44.6 | 56.7*
Cc1cc2c(=O)n(C)c(SCC(=O)Nc3ccccc3C)nc2s1 | -35.4 | 0.8 | -8.8 | 2.0 | 5.8 | x
CC(=O)Nc1ccc2c(c1)nc1n2CCSC1 | 5.8 | -2.9 | 0.4 | -2.6 | 9.8 | x
O=S(=O)(NC1CCN(S(=O)(=O)c2ccc3c(c2)OCCO3)C1)c1c(F)cccc1F (configuration not stated) | 3.4 | -11.6 | 6.0 | -6.8 | 4.4 | x
Cc1cc(C(=O)CN2C(=O)C3CC=CCC3C2=O)c(C)n1-c1ccccc1 (configuration not stated) | -199.4 | -91.0 | -173.7 | 1.8 | 0.2 | -60.6
CC(=O)NC12CC3CC(C1)CC(C(=O)OCC(=O)c1cc(C)n(C)c1C)(C3)C2 | -143.8 | -62.7 | -162.2 | 1.2 | -46.5 | -61.6
CCN(CC)c1ccc(NC(=O)c2cc(OC)cc(OC)c2)c(C)c1 | -27.7 | 46.2 | 60.1* | x | 49.5 | 43.1
Clc1ccc2nc(-c3ccc(Br)s3)cn2c1 | -150.8 | -126.2 | -178.8 | 2.8 | -87.5 | -100.0
COc1cccc(N2CCN(C(=O)c3ccc(CS(=O)c4ccc(Cl)cc4)o3)CC2)c1 (configuration not stated) | 0.0 | 20.4 | 51.3* | 4.6 | 45.8 | 14.2
O=[N+]([O-])c1ccc(N2CCCC2)nc1N1CCCC1 | 33.6 | 3.2 | 5.3 | x | -12.2 | x
Oc1ccc(F)cc1-c1cc(-c2ccc3c(c2)OCCO3)n[nH]1 | -224.3 | -5.4 | -160.0 | 11.6 | -99.8 | -128.8
Cc1ccc2nc(-c3ccc(SCC(=O)Nc4ccc5c(c4)OCCO5)nc3)[nH]c2c1 | -8.1 | 4.6 | -152.9 | 12.1 | -34.1 | -123.3
O=C(/C=C/Nc1ccc(F)c(Cl)c1)c1ccccc1 | -165.0 | -100.3 | -177.3 | x | -78.8 | -29.5
O=C(CCCC(=O)c1ccc(O)cc1)c1ccc(O)cc1 | -223.5 | -73.9 | -163.3 | 1.1 | -152.5 | -91.3
CCOC(=O)c1c(C)[nH]c(C(=O)Nc2ccc(C)c(Cl)c2)c1C | -166.3 | x | -164.8 | 6.7 | -142.5 | -82.0
O=S(=O)(/N=C(/Nc1nc2ccccc2s1)c1ccccc1)c1ccccc1 | -219.4 | -2.7 | -166.7 | 1.5 | -290.2 | -107.2
COCCCn1c(=O)c2sccc2n2c(CCCC(=O)NCc3ccccc3)nnc12 | -3.5 | -17.1 | -2.9 | 0.8 | 14.6 | x
N#CCCN(C(=O)COC(=O)CCc1nc2ccccc2c(=O)[nH]1)c1ccccc1F | 26.5 | -18.1 | 4.2 | 2.4 | 12.4 | x
CCOC(=O)C1=C(C)NC(C)=C(C(=O)OCC)C1C(=O)OCC(=O)NC1CCCCC1 | 13.2 | 16.2 | 0.0 | 2.3 | 12.6 | x
NC(=O)c1ccc(C(=O)N/N=C(/Cc2ccccc2)c2ccccc2)cc1 | 11.4 | -6.6 | -2.2 | -7.4 | 30.8 | x
Cc1cc(C)cc(NC(=O)N2CCN(C/C=C/c3ccccc3)CC2)c1 | -22.3 | 11.3 | -15.4 | 3.3 | -4.5 | x
CCN1CCN(C(=O)/C=C/c2ccc(F)cc2)CC1 | 10.2 | 3.8 | -14.1 | x | 10.9 | x
Cc1cccc(NC(=S)c2nc3ccccc3s2)c1 | -234.7 | -31.3 | -173.3 | 1.6 | -142.8 | -103.0
COc1ccc(N(CC(=O)NCc2ccc(F)cc2)S(=O)(=O)c2c(C)n[nH]c2C)cc1 | 10.0 | -3.8 | 6.3 | -0.2 | 18.7 | x
COc1ccccc1C(=O)N1CCN(c2cccc(Cl)c2)CC1 | -35.5 | 10.2 | 55.9* | 11.9 | 46.8 | 33.2
